Some test systems named below: HCT-15 colon; HT29 colon; SNB-75 CNS; SNB-19 CNS; U251 CNS; PC-3 prostate; SK-MEL-5 melanoma; UACC-62 melanoma; LOX IMVI melanoma; SK-MEL-28 melanoma.
What all share (test): NCI-60 one-dose screen, 48 h (100 = growth as untreated, 0 = no growth, -100 = all killed)
Holding throughout (conditions): 10 µM unless noted

Compounds without any hit were thinned out: in the full panel of roughly 83,000, 20% have a hit.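 Single-dose data. Exposure time 48 hours. Values below 10 considered active.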 Unmarked numbers belong to inactive results. Active and inactive are the calls of the source.

Consider `Cc1ccc(S(=O)(=O)NCC[C@@H]2C[C@H]2c2cc3ccccc3s2)cc1`, for which the growth in the test on HCT-15 colon was 101%; in the test on HT29 colon, 107%; with SNB-75 CNS, 82.7%; in the test with SNB-19 CNS, 95.6%; with U251 CNS, 98.6%; in the test with PC-3 prostate, 99.8%. For the same compound, the growth in the test on SK-MEL-5 melanoma was 102%; in the test with UACC-62 melanoma, 68.1%; in the test with LOX IMVI melanoma it was 96.7%; with SK-MEL-28 melanoma, 105%.

As for `CSc1n(Cc2ccc3ccccc3c2)c(C)c[n+]1Cc1ccc2ccccc2c1`, the growth with HCT-15 colon was 24.4%; in the test on HT29 colon it was -11.2% (active); in the test on SNB-75 CNS, -32.4% (active); with SNB-19 CNS it was 3.42% (active); in the test on U251 CNS, 2.53% (active); in the test with PC-3 prostate, 0.0083% (active). Further, the growth in the test with SK-MEL-5 melanoma is -95.8% (active); with UACC-62 melanoma it was -56.2% (active); in the test on LOX IMVI melanoma, -91.5% (active); in the test with SK-MEL-28 melanoma it was -9.19% (active).

As to `COc1cc(-c2nc(N3CCN(C)CC3)c3ccccc3n2)cc(OC)c1OC`, the growth in the test with HCT-15 colon was 56.9%; in the test with HT29 colon, 49.5%; with SNB-75 CNS, 15.7%; in the test with SNB-19 CNS, 85.2%; in the test with U251 CNS, 60.2%; in the test on PC-3 prostate, 52.8%. The growth in the test with SK-MEL-5 melanoma is 47%; in the test with UACC-62 melanoma, 18.2%; in the test on LOX IMVI melanoma, 44.3%; in the test with SK-MEL-28 melanoma, 59.5%.

Regarding `N=C1C(c2nc(-c3ccc(Br)cc3)cs2)=C(O)CN1Cc1cccnc1`, the growth with HCT-15 colon is 87.5%; with HT29 colon, 65.4%; in the test with SNB-75 CNS it was 15.5%; in the test with SNB-19 CNS, 75.9%; in the test with U251 CNS, 56.7%; in the test with PC-3 prostate, -6.43% (active). Further, the growth is 79.6% with SK-MEL-5 melanoma, 78.2% in the test on UACC-62 melanoma, 85.3% with LOX IMVI melanoma and 48.5% in the test on SK-MEL-28 melanoma.

As to `CCC(CO)Nc1nc2ccc(Cl)cc2c2ccccc12` (stereo not given), the growth was 57.1% with HCT-15 colon; 30.1% in the test with HT29 colon; 18.8% in the test with SNB-75 CNS; 53.8% in the test on SNB-19 CNS; 51.3% with U251 CNS; 59.5% with PC-3 prostate. In addition, the growth was 68.4% in the test with SK-MEL-5 melanoma, 60.4% in the test with UACC-62 melanoma, 67.2% with LOX IMVI melanoma and 90.8% in the test with SK-MEL-28 melanoma.

Take `O=[N+]([O-])c1ccc(-c2cc(-c3ccc(Nc4nc(Nc5ccc(Cl)cc5)nc(Nc5ccc(Cl)cc5)n4)cc3)no2)cc1`: the growth was 89.9% in the test with HCT-15 colon; 16.5% in the test with HT29 colon; 16.9% in the test on SNB-75 CNS; 98.2% in the test with SNB-19 CNS; 91.9% with U251 CNS; 74.1% in the test with PC-3 prostate. Besides, the growth is 79.5% in the test on SK-MEL-5 melanoma, 95.7% with UACC-62 melanoma, 84.4% with LOX IMVI melanoma and 40.5% with SK-MEL-28 melanoma.

Turning to `CCOC(=O)C/C(C)=N\NC(=O)c1ccncc1`, the growth with HCT-15 colon is 108%; in the test on HT29 colon it was 100%; with SNB-75 CNS, 107%; in the test on SNB-19 CNS it was 87.7%; with U251 CNS it was 107%; with PC-3 prostate, 96.5%. In addition, the growth is 104% in the test with SK-MEL-5 melanoma, 88.1% with UACC-62 melanoma, 105% with LOX IMVI melanoma and 116% in the test with SK-MEL-28 melanoma.

With `Cc1ccc(Nc2ccc(Nc3ccc(C)cc3)c3c2C(=O)c2cccc(O)c2C3=O)cc1`, the growth with HCT-15 colon was 100%; with HT29 colon, 117%; in the test on SNB-75 CNS it was 93.8%; in the test with SNB-19 CNS, 104%; in the test on U251 CNS, 104%; with PC-3 prostate, 78.9%. For the same compound, the growth in the test with SK-MEL-5 melanoma was 95.9%; with UACC-62 melanoma, 87.1%; in the test with LOX IMVI melanoma, 91.5%; in the test with SK-MEL-28 melanoma, 118%.

`COc1ccc2cc(-c3cc(OC)c(OC)c(OC)c3)c(=O)oc2c1`: the growth in the test with HCT-15 colon is 50%; with HT29 colon it was 44.3%; in the test on SNB-75 CNS, 65%; with SNB-19 CNS, 80.3%; with U251 CNS it was 70.7%; in the test on PC-3 prostate, 69.2%. The growth in the test on SK-MEL-5 melanoma was 79.5%; in the test with UACC-62 melanoma, 42%; in the test on LOX IMVI melanoma, 73.5%; in the test on SK-MEL-28 melanoma, 78.5%.

Consider `Cc1cc(Cl)ccc1Nc1nc(C(F)(F)F)ccc1C(=O)N/N=C/c1ccc(N(C)C)cc1`, for which the growth with HCT-15 colon is 15.9%; with HT29 colon, 32.5%; in the test on SNB-75 CNS it was 65.1%; in the test on SNB-19 CNS, 42%; in the test on U251 CNS it was 16.2%; in the test on PC-3 prostate, 30.3%. Moreover, the growth is 12.9% with SK-MEL-5 melanoma, 9.47% (active) in the test with UACC-62 melanoma, 27% in the test on LOX IMVI melanoma and 45.2% with SK-MEL-28 melanoma.

Turning to `COc1ccc(N=Nc2ccc(O)c(=O)cc2)cc1`, the growth with HCT-15 colon is 16.4%; in the test on HT29 colon it was 33.1%; in the test with SNB-75 CNS, 8.47% (active); in the test on SNB-19 CNS, 15.1%; in the test on U251 CNS, 12.8%; in the test on PC-3 prostate, 36.6%. In addition, the growth in the test with SK-MEL-5 melanoma was -23.3% (active); in the test with UACC-62 melanoma, -54% (active); in the test with LOX IMVI melanoma it was -38.8% (active); in the test with SK-MEL-28 melanoma, 5.78% (active).

In the case of `O=c1ssc(Cl)c1-c1ccccc1`, the growth was 101% in the test on HCT-15 colon; 103% in the test with HT29 colon; 90.5% with SNB-75 CNS; 111% with SNB-19 CNS; 104% in the test with U251 CNS; 79.5% in the test on PC-3 prostate. In addition, the growth with SK-MEL-5 melanoma is 97.1%; in the test on UACC-62 melanoma, 95.4%; in the test with LOX IMVI melanoma, 92.5%; in the test on SK-MEL-28 melanoma, 100%.

In the case of `NCCCNc1nc2ccccc2c2c(=O)c3cccc(Cl)c3sc12`, the growth was -79.6% (active) with HCT-15 colon; -63.2% (active) in the test on HT29 colon; 41.7% in the test with SNB-75 CNS; 49.8% in the test on SNB-19 CNS; -51.7% (active) with U251 CNS; 43.8% in the test with PC-3 prostate. The growth with SK-MEL-5 melanoma was 60.3%; with UACC-62 melanoma it was 51.4%; in the test on LOX IMVI melanoma it was -90% (active); in the test with SK-MEL-28 melanoma, 53.2%.

Values taken from PubChem BioAssay (NCI).
